Assay results taken from ChEMBL document CHEMBL1961873, “Compounds: GSK PKIS; Assays: Nanosyn kinase panel” (2012).

Legend:
[1] = target: Tyrosine-protein kinase Fyn (Homo sapiens) (UniProt P06241); conditions: at 1 µM
[2] = target: Tyrosine-protein kinase HCK (Homo sapiens) (UniProt P08631); conditions: at 0.1 µM
[3] = target: Tyrosine-protein kinase HCK (Homo sapiens) (UniProt P08631); conditions: at 1 µM
[4] = target: Insulin-like growth factor 1 receptor (Homo sapiens) (UniProt P08069); conditions: at 0.1 µM
[5] = target: Insulin-like growth factor 1 receptor (Homo sapiens) (UniProt P08069); conditions: at 1 µM
[6] = target: Insulin receptor (Homo sapiens) (UniProt P06213); conditions: at 0.1 µM
Chain of Insulin receptor (Homo sapiens) (P06213 28-758 limits assumed): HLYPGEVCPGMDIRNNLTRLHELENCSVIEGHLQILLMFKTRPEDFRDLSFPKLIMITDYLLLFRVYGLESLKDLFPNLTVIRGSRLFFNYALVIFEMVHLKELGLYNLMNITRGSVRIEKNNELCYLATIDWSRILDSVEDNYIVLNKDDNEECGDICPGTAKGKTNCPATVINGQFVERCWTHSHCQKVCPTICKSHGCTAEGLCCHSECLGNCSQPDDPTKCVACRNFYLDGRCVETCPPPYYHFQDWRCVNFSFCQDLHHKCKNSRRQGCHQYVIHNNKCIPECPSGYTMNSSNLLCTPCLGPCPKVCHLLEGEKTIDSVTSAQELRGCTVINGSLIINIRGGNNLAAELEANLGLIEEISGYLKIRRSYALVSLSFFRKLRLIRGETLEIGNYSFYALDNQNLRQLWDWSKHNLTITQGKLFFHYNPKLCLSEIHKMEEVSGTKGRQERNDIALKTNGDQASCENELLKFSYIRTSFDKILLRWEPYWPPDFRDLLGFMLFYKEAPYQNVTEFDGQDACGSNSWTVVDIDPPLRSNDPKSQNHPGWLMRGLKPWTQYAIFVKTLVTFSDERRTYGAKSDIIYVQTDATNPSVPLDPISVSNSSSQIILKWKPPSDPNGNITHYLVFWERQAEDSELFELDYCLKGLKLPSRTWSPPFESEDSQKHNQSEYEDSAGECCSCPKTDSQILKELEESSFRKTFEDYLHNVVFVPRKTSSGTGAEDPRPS
Chain of Insulin receptor (Homo sapiens) (P06213 763-1382 limits assumed): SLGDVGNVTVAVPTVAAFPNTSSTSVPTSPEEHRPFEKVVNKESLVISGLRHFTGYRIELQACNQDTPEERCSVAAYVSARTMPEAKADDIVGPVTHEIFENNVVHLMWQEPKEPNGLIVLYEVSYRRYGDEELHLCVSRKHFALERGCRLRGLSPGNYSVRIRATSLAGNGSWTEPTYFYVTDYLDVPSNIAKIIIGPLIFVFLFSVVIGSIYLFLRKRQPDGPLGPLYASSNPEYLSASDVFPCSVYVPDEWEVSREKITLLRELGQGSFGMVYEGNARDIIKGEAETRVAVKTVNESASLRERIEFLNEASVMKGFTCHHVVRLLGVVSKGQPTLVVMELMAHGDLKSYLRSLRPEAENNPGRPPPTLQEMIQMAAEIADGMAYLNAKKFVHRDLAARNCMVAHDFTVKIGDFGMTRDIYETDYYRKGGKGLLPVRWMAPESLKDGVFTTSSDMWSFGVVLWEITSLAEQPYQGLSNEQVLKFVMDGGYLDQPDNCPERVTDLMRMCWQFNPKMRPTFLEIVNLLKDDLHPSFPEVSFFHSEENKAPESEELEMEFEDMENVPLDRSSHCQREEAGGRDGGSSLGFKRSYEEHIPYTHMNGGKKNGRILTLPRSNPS

[7] = target: Insulin receptor (Homo sapiens) (UniProt P06213); conditions: at 1 µM
[8] = target: Insulin receptor-related protein (Homo sapiens) (UniProt P14616); conditions: at 0.1 µM
[9] = target: Insulin receptor-related protein (Homo sapiens) (UniProt P14616); conditions: at 1 µM
[10] = target: T1, Tyrosine-protein kinase ITK/TSK (Homo sapiens) (UniProt Q08881); conditions: at 0.1 µM
T1 sequence (whole entry): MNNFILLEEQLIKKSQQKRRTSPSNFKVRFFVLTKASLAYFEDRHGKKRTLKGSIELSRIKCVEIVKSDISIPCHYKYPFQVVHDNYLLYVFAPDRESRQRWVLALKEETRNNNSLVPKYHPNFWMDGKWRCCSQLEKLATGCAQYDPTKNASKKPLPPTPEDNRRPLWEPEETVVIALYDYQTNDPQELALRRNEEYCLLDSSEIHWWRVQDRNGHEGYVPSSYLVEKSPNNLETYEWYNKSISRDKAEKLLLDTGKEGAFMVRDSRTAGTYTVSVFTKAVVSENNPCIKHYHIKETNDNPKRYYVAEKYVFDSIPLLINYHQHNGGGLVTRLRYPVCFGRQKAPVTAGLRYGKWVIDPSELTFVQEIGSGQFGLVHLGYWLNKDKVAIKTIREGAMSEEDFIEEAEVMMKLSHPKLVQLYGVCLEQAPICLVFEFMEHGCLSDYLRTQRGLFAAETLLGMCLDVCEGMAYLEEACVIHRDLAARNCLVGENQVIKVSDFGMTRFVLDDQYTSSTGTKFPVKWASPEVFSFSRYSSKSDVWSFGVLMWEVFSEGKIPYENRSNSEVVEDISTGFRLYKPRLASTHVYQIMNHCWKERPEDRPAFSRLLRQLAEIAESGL

[11] = target: T1, Tyrosine-protein kinase ITK/TSK (Homo sapiens); conditions: at 1 µM
[12] = target: Tyrosine-protein kinase JAK1 (Homo sapiens) (UniProt P23458); conditions: at 0.1 µM
Chain of Tyrosine-protein kinase JAK1 (Homo sapiens) (P23458 whole entry): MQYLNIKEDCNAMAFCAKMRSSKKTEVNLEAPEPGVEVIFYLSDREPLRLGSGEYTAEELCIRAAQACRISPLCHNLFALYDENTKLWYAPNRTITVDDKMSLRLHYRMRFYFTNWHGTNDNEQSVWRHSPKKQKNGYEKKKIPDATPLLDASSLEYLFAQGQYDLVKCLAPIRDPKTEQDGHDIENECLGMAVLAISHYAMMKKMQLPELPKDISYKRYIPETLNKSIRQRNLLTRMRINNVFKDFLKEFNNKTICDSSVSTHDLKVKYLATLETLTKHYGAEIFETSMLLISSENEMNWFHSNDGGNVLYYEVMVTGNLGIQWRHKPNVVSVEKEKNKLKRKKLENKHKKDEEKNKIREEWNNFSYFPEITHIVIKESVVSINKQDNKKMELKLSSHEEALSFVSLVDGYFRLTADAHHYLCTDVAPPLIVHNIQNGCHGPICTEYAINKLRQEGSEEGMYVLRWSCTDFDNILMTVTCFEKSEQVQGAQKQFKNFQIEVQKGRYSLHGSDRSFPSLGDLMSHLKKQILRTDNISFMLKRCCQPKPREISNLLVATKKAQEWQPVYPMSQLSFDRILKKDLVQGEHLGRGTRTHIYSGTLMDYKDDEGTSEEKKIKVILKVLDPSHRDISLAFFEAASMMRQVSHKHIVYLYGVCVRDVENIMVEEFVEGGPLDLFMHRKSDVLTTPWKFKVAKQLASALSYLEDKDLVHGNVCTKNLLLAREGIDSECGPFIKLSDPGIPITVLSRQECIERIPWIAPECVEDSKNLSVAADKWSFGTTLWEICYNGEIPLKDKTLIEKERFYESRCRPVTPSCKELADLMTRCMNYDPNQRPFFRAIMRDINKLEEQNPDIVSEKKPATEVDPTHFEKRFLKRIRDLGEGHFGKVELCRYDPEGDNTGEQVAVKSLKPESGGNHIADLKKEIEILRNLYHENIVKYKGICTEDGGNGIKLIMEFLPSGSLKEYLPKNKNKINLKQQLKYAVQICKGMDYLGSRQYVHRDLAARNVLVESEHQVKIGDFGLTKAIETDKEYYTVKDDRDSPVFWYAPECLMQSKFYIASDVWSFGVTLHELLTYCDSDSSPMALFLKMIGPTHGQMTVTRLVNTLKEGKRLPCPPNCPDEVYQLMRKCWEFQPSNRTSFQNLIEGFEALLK

[13] = target: Tyrosine-protein kinase JAK1 (Homo sapiens) (UniProt P23458); conditions: at 1 µM
[14] = target: Tyrosine-protein kinase JAK2 (Homo sapiens) (UniProt O60674); conditions: at 0.1 µM
[15] = target: Tyrosine-protein kinase JAK2 (Homo sapiens) (UniProt O60674); conditions: at 1 µM
[16] = target: T2, Tyrosine-protein kinase JAK3 (Homo sapiens) (UniProt P52333); conditions: at 0.1 µM
T2 sequence (whole entry): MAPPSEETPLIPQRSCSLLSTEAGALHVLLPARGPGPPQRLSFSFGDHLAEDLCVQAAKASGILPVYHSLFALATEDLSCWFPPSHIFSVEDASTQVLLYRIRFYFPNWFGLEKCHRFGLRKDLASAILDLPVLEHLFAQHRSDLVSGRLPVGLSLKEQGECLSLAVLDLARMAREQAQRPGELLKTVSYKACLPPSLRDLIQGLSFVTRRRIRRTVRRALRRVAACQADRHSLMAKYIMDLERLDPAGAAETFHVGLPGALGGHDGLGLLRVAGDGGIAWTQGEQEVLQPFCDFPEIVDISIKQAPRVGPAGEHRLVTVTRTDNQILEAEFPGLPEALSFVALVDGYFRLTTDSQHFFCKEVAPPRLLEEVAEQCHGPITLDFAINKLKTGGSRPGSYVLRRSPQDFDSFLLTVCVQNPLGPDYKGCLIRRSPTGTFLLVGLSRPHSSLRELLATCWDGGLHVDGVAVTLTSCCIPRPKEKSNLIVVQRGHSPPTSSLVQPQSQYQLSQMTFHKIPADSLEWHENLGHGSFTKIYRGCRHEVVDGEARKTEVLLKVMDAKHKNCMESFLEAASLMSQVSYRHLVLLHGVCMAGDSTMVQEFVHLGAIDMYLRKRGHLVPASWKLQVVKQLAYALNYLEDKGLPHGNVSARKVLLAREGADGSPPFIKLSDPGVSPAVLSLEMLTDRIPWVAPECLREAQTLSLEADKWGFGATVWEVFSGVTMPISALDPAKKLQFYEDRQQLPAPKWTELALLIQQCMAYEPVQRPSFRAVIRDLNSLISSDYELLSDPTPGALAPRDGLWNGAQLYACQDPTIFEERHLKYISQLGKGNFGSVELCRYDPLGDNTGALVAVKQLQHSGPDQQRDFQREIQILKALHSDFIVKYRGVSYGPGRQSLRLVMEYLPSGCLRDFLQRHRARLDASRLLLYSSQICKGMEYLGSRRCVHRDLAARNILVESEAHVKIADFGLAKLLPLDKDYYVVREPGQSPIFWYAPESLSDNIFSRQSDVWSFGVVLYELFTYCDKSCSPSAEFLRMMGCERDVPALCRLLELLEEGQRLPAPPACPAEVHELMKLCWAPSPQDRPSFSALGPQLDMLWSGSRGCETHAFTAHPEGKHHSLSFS

[17] = target: T2, Tyrosine-protein kinase JAK3 (Homo sapiens); conditions: at 1 µM
[18] = target: Vascular endothelial growth factor receptor 2 (Homo sapiens) (UniProt P35968); conditions: at 0.1 µM
[19] = target: Vascular endothelial growth factor receptor 2 (Homo sapiens) (UniProt P35968); conditions: at 1 µM
[20] = target: Mast/stem cell growth factor receptor Kit (Homo sapiens) (UniProt P10721); conditions: at 0.1 µM;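 further: values are mean inhibition of KIT, from the GSK PKIS dataset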
Chain of Mast/stem cell growth factor receptor Kit (Homo sapiens) (P10721 whole entry): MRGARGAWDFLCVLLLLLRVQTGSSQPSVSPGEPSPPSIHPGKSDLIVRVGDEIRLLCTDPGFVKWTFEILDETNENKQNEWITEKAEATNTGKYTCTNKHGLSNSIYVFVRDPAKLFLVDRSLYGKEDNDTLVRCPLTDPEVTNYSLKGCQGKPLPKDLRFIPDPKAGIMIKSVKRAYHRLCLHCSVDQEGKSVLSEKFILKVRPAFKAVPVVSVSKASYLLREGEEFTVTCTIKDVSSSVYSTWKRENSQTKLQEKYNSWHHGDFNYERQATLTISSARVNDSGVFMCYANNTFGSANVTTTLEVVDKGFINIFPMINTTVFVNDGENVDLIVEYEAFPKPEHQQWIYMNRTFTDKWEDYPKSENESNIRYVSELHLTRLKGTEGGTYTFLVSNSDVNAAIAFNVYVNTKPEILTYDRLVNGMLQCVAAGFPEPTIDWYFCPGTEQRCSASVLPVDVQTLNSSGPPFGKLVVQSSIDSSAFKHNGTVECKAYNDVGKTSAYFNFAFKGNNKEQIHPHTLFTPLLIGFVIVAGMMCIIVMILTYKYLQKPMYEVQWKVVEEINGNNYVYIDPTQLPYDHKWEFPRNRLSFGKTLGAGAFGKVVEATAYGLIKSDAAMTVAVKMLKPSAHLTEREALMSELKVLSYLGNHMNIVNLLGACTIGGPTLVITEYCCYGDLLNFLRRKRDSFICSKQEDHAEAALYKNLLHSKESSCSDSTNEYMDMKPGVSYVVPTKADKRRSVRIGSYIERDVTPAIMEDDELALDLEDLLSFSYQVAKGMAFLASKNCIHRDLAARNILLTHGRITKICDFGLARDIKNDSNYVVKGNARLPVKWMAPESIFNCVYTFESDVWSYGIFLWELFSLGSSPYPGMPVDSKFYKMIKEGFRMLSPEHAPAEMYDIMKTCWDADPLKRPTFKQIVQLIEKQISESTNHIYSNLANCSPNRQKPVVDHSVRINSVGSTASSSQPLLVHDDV

Chain of Tyrosine-protein kinase Fyn (Homo sapiens) (P06241 2-537 limits assumed): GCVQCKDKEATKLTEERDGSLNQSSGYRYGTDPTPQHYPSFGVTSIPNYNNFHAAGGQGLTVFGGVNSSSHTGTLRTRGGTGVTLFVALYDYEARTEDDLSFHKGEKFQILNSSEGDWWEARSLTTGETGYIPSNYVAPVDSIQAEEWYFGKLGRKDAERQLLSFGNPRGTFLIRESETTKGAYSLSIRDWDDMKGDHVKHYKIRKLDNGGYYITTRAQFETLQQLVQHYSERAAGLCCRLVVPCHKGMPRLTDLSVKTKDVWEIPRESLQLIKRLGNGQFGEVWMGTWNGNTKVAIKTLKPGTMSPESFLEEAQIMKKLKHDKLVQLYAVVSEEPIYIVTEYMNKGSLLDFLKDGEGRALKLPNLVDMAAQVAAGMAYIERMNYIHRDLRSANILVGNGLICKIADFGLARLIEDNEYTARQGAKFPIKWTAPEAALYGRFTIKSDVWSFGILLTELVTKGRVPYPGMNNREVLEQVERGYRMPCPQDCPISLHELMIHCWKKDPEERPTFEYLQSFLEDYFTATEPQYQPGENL
Chain of Tyrosine-protein kinase HCK (Homo sapiens) (P08631 2-526 limits assumed): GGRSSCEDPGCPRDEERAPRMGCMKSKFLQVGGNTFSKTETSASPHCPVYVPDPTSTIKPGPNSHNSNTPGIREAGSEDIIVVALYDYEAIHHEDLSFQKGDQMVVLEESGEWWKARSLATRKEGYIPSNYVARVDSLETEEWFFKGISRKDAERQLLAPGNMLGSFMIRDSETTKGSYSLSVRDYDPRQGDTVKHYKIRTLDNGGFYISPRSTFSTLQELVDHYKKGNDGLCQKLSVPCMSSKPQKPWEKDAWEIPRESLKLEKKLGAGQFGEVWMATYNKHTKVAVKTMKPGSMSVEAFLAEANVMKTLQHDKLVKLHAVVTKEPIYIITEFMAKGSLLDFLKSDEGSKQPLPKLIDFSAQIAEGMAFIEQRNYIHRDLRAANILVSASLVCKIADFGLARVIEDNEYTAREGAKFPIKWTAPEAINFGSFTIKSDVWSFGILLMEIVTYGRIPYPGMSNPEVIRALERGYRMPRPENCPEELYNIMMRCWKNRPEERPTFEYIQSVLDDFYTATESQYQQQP

Structure (SMILES) | inhibition [1] [%] | inhibition [2] [%] | inhibition [3] [%] | inhibition [4] [%] | inhibition [5] [%] | inhibition [6] [%] | inhibition [7] [%] | inhibition [8] [%] | inhibition [9] [%] | inhibition [10] [%] | inhibition [11] [%] | inhibition [12] [%] | inhibition [13] [%] | inhibition [14] [%] | inhibition [15] [%] | inhibition [16] [%] | inhibition [17] [%] | inhibition [18] [%] | inhibition [19] [%] | inhibition [20] [%]
CC(=O)Nc1cccc(C#Cc2cncnc2Nc2ccc(OCc3cccc(F)c3)c(Cl)c2)n1 | 2.69 | -0.02 | 2.4 | -4.35 | -3.59 | -4.01 | -3.08 | -1.19 | 0 | -0.1 | 0.33 | 3.25 | 14.8 | -1.97 | -0.27 | 2.07 | 2.66 | -2.26 | 2.74 | -0.74
NS(=O)(=O)c1ccc(N/N=C2\C(=O)Nc3ccc(C(=O)NCCc4c[nH]cn4)cc32)cc1 | 17.2 | 9.6 | 25 | 5.24 | 17.3 | 6.5 | 32 | 6.49 | 2.5 | 1.78 | 3.56 | 5.75 | 0.16 | 2.27 | 2.46 | 0.03 | 3.43 | 12.9 | 43.3 | 5.68
NS(=O)(=O)c1cccc(-c2ccc3c(NC(=O)C4CC4)n[nH]c3c2)c1 | 2.4 | -0.53 | 1.86 | -0.13 | 3.51 | 3.15 | -0.25 | -2.37 | -1.21 | -0.53 | 0.22 |  | -4.88 | -0.14 | -1.18 | -0.5 | 1.58 | 0.44 | 6.32 | -1.56
Nc1ncnc2occ(-c3ccc(NC(=O)Nc4cc(C(F)(F)F)cc(C(F)(F)F)c4)cc3)c12 | 10.3 | 6.07 | 27.1 | 1.24 | 7.12 | -4.81 | 6.05 | 5.56 | 2.23 | 1.65 | 11.2 | -0.74 |  | 0.74 | 1.44 | 0.06 | 0.78 | 46.7 | 68.2 | 29
CC1=C(C(=O)Nc2ccc3[nH]ncc3c2)C(c2ccc(Cl)c(Cl)c2)CC(=O)N1 (configuration not stated) | 2.37 | 6.21 | 7.31 | -0.16 | 1.11 | 1.45 | 1.96 | 0.58 | 1.03 | 1.18 | 0.67 | 5.41 | 36.6 | 1.94 | 23.5 | 0.78 | 18 | 3.14 | 5.12 | 3.22
N#Cc1c(NC(=O)c2cccc3ccccc23)sc2c1CCCC2 | 4.04 | 4.79 | 6.4 | 1.59 | 2.51 | 5.97 | 6.62 | 0.81 | 1.11 | 1.77 | 1.28 | 3.98 | 3.68 | 1.62 | 1.85 | -0.84 | 1.51 | 6.33 | 9.83 | 2.71
CCn1c(-c2nonc2N)nc2c(N3CCCC3)nccc21 | 0.7 | -0.01 | 2.43 | 0.23 | 2.72 | 1.98 | -1.23 | -2.24 | -0.91 | 0.23 | -0.14 |  | -2.79 | -0.66 | -1.59 | -0.2 | 2.23 | 1.32 | 6.67 | -1.56
